Source: PubChem BioAssay AID1159580 (chemical genetic matrix, 2015)
“And” between values parts separate entries of the source, which are not always exact repeats. Equal values may be shown once. In all, about 5,500 compounds went through this assay and about 2,000 (36%) were called active. Roughly 18% stayed inconclusive and do not appear here. Cut-off read from the data, not from the text of the source: active = normalized growth mostly below about 0.91 (no sharp cut-off); inconclusive = no clear call, values can overlap the other calls; inactive = mostly above about 0.92. Some of the results follow.

Assay: chemical genetic growth profiling, strain panel (AID 1159580);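 note: tested at 20 µM; growth read once vehicle control cultures reached saturation at 30 °C; 1 = growth at the plate median or of vehicle wells; lower values mean less growth of the strain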
Settings: growth OD

Measured: normalized growth

CCCC(C(=O)OCCN(CC)CC)(c1ccccc1)c1ccccc1
inactive: S. cerevisiae deletion strains, locus YJR075W, strain HOC1, active compounds read low 1 and 0.971 | S. cerevisiae deletion strains, locus YKL009W, strain mrt4, active compounds read low 0.982 | S. cerevisiae deletion strains, locus YKL068W, active compounds read low 0.995 | S. cerevisiae deletion strains, locus YKL085W, strain MDH1 (second series), active compounds read low 0.99 | S. cerevisiae deletion strains, locus YKL085W, strain MDH1, active compounds read low 0.99 | S. cerevisiae deletion strains, locus YKL160W, strain elf1, active compounds read low 0.982 | S. cerevisiae deletion strains, locus YKL190W, strain CNB1, active compounds read low 0.995 | S. cerevisiae deletion strains, locus YKR001C, strain vps1, active compounds read low 0.999 | S. cerevisiae deletion strains, locus YKR026C, strain gcn3, active compounds read low 1 | S. cerevisiae deletion strains, locus YKR091W, strain srl3, active compounds read low 1 | S. cerevisiae deletion strains, locus YLL001W, strain dnm1, active compounds read low 0.998 | S. cerevisiae deletion strains, locus YLL026W, active compounds read low 1.01 | S. cerevisiae deletion strains, locus YLL041C, strain sdh2, active compounds read low 1 | S. cerevisiae deletion strains, locus YLR027C, strain aat2, active compounds read low 1 | S. cerevisiae deletion strains, locus YLR039C, strain RIC1, active compounds read low 1.16 | S. cerevisiae deletion strains, locus YLR058C, strain SHM2, active compounds read low 1.01 | S. cerevisiae deletion strains, locus YLR102C, strain apc9, active compounds read low 0.994 | S. cerevisiae deletion strains, locus YLR113W, strain HOG1, active compounds read low 0.966 | S. cerevisiae deletion strains, locus YLR221C, strain rsa3, active compounds read low 0.991 | S. cerevisiae deletion strains, locus YLR258W, strain gsy2, active compounds read low 0.989 | S. cerevisiae deletion strains, locus YLR262C, strain YPT6 (second series), active compounds read low 1.12 | S. cerevisiae deletion strains, locus YLR262C, strain YPT6, active compounds read low 1.25 | S. cerevisiae deletion strains, locus YLR268W, strain sec22, active compounds read low 0.977 | S. cerevisiae deletion strains, locus YLR320W, strain mms22, active compounds read low 0.968 | S. cerevisiae deletion strains, locus YLR330W, strain CHS5, active compounds read low 1.01 | S. cerevisiae deletion strains, locus YLR342W, strain FKS1 (second series), active compounds read low 0.941 | S. cerevisiae deletion strains, locus YLR342W, strain FKS1, active compounds read low 0.999 | S. cerevisiae deletion strains, locus YLR357W, strain rsc2, active compounds read low 0.935 | S. cerevisiae deletion strains, locus YLR370C, strain arc18, active compounds read low 1 | S. cerevisiae deletion strains, locus YLR371W, strain rom2, active compounds read low 0.985 | S. cerevisiae deletion strains, locus YLR384C, strain iki3, active compounds read low 1.01 | S. cerevisiae deletion strains, locus YLR418C, strain cdc73, active compounds read low 0.883 | S. cerevisiae deletion strains, locus YML016C, strain PPZ1, active compounds read low 1.01 | S. cerevisiae deletion strains, locus YML032C, strain rad52, active compounds read low 0.989 | S. cerevisiae deletion strains, locus YML120C, strain ndi1, active compounds read low 0.989 | S. cerevisiae deletion strains, locus YML124C, strain tub3, active compounds read low 0.995 | S. cerevisiae deletion strains, locus YMR058W, strain fet3, active compounds read low 1 | S. cerevisiae deletion strains, locus YMR078C, strain ctf18, active compounds read low 0.99 | S. cerevisiae deletion strains, locus YMR125W, strain sto1, active compounds read low 1.01 | S. cerevisiae deletion strains, locus YMR129W, active compounds read low 0.983 | S. cerevisiae deletion strains, locus YMR205C, strain PFK2, active compounds read low 0.972 | S. cerevisiae deletion strains, locus YMR223W, strain ubp8, active compounds read low 0.967 | S. cerevisiae deletion strains, locus YMR231W, strain pep5, active compounds read low 1.01 | S. cerevisiae deletion strains, locus YMR263W, strain SAP30, active compounds read low 1 | S. cerevisiae deletion strains, locus YMR307W, strain GAS1, active compounds read low 1.03 | S. cerevisiae deletion strains, locus YNL067W, strain RPL9B, active compounds read low 0.996 | S. cerevisiae deletion strains, locus YNL071W, strain lat1, active compounds read low 0.957 | S. cerevisiae deletion strains, locus YNL128W, strain TEP1, active compounds read low 0.992 | S. cerevisiae deletion strains, locus YNL153C, strain GIM3, active compounds read low 1.02 and 1.01 | S. cerevisiae deletion strains, locus YNL183C, strain NPR1, active compounds read low 0.946 | S. cerevisiae deletion strains, locus YNL197C, strain WHI3, active compounds read low 1.01 | S. cerevisiae deletion strains, locus YNL209W, strain ssb2, active compounds read low 1.02 | S. cerevisiae deletion strains, locus YNL224C, strain SQS1, active compounds read low 1.02 | S. cerevisiae deletion strains, locus YNL233W, strain BNI4, active compounds read low 1.01 | S. cerevisiae deletion strains, locus YNL248C, strain rpa49, active compounds read low 0.989 | S. cerevisiae deletion strains, locus YNL250W, strain rad50, active compounds read low 0.981 | S. cerevisiae deletion strains, locus YNL271C, strain bni1, active compounds read low 0.994 | S. cerevisiae deletion strains, locus YNL298W, strain CLA4, active compounds read low 0.989 | S. cerevisiae deletion strains, locus YNL307C, strain MCK1, active compounds read low 0.983 | S. cerevisiae deletion strains, locus YNL322C, strain KRE1 (second series), active compounds read low 1.01 | S. cerevisiae deletion strains, locus YNL322C, strain KRE1, active compounds read low 0.985 | S. cerevisiae deletion strains, locus YNR049C, strain mso1, active compounds read low 1.01 | S. cerevisiae deletion strains, locus YNR052C, strain pop2, active compounds read low 0.986 | S. cerevisiae deletion strains, locus YOL006C, strain TOP1, active compounds read low 1.05 | S. cerevisiae deletion strains, locus YOL012C, strain htz1 0.951 | S. cerevisiae deletion strains, locus YOL147C, strain pex11, active compounds read low 0.995 | S. cerevisiae deletion strains, locus YOR001W, strain rrp6, active compounds read low 0.977 | S. cerevisiae deletion strains, locus YOR061W, strain CKA2, active compounds read low 1.01 | S. cerevisiae deletion strains, locus YOR069W, strain VPS5, active compounds read low 1 | S. cerevisiae deletion strains, locus YOR070C, strain gyp1, active compounds read low 1 | S. cerevisiae deletion strains, locus YOR080W, strain dia2, active compounds read low 0.993 | S. cerevisiae deletion strains, locus YOR083W, strain WHI5 (second series), active compounds read low 0.993 | S. cerevisiae deletion strains, locus YOR083W, strain WHI5, active compounds read low 0.983 | S. cerevisiae deletion strains, locus YOR106W, strain vam3, active compounds read low 0.979 | S. cerevisiae deletion strains, locus YOR136W, strain idh2, active compounds read low 0.993 | S. cerevisiae deletion strains, locus YOR144C, strain elg1, active compounds read low 0.989 | S. cerevisiae deletion strains, locus YOR184W, strain ser1, active compounds read low 0.99 | S. cerevisiae deletion strains, locus YOR231W, strain MKK1, active compounds read low 0.98 | S. cerevisiae deletion strains, locus YOR265W, strain rbl2, active compounds read low 1.01 | S. cerevisiae deletion strains, locus YOR270C, strain vph1, active compounds read low 0.942 | S. cerevisiae deletion strains, locus YOR290C, strain snf2, active compounds read low 0.998 | S. cerevisiae deletion strains, locus YOR316C, strain cot1, active compounds read low 1 | S. cerevisiae deletion strains, locus YPL051W, strain arl3, active compounds read low 0.972 | S. cerevisiae deletion strains, locus YPL055C, strain LGE1, active compounds read low 1.01 | S. cerevisiae deletion strains, locus YPL078C, strain atp4, active compounds read low 0.998 | S. cerevisiae deletion strains, locus YPL106C, strain sse1, active compounds read low 1.02 | S. cerevisiae deletion strains, locus YPL240C, strain hsp82, active compounds read low 0.998 | S. cerevisiae deletion strains, locus YPL241C, strain CIN2, active compounds read low 1 | S. cerevisiae deletion strains, locus YPL256C, strain CLN2, active compounds read low 0.994 | S. cerevisiae deletion strains, locus YPR119W, strain clb2, active compounds read low 0.996 | S. cerevisiae deletion strains, locus YPR141C, strain kar3, active compounds read low 0.996 | S. cerevisiae deletion strains, locus YPR163C, strain tif3, active compounds read low 0.995 | S. cerevisiae deletion strains, locus YPR167C, strain met16, active compounds read low 0.993 | S. cerevisiae deletion strains, strain wtn01, active compounds read low 0.974 | S. cerevisiae strains, strain wild type, active compounds read low 1.01
